From the supplement of paper PMC8866396
± gives the standard deviation of the averaged measurements.

Columns and labels:
IL-6-GFP PC-9GR = assay: cell viability (CCK-8 OD) relative to DMSO control (fraction of control); higher = more viable cells; conditions: compound concentration: 10 uM; treatment time: 48 h
In short: (§1)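 PC-9 and PC-9GR lung cancer cells overexpressing IL-6-GFP from a lentiviral construct were plated at 3000 cells/well in 96-well plates. Each compound from a purchased 510-compound library was added at a final 10 μM for 48 h, with a parallel plate set used for GFP imaging. Viability was measured by CCK-8 absorbance and expressed as each well's optical density divided by the vehicle (DMSO) control well, from two independent replicates.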

IL-6-GFP PC-9 = assay: as above; conditions: compound concentration: 10 uM; treatment time: 48 h
In short: as §1

Row | Compound | cell viability (IL-6-GFP PC-9GR) | cell viability (IL-6-GFP PC-9)
1 | CC1(C(=O)O)CCC2(C)CCC3(C)C(=CC(=O)C4C5(C)CCC(OC6OC(C(=O)O)C(O)C(O)C6OC6OC(C(=O)O)C(O)C(O)C6O)C(C)(C)C5CCC43C)C2C1.N.N (stereo unspecified) [Diammonium Glycyrrhizinate] | 1.11 ± 0.22 | 1.19 ± 0.07
2 | O=C(NCC1CN(c2ccc(N3CCOCC3=O)cc2)C(=O)O1)c1ccc(Cl)s1 (stereo unspecified) [Rivaroxaban] | 0.949 ± 0.11 | 0.98 ± 0.11
3 | COc1ccc(-c2ccc3cc(C(=O)O)ccc3c2)cc1C12CC3CC(CC(C3)C1)C2 [Adapalene] | 1.15 ± 0.15 | 0.765 ± 0.3
4 | Cc1ccc(C(C)C)c(O)c1 [Thymol] | 0.9 ± 0.16 | 1.08 ± 0.2
5 | CC(C)Cc1ccc(C(C)C(=O)O)cc1 (stereo unspecified) [Ibuprofen] | 1.32 ± 0.12 | 1.06 ± 0.19
6 | CO/N=C(\C(=O)NC1C(=O)N2C(C(=O)OCOC(=O)C(C)(C)C)=C(C)CSC12)c1csc(N)n1.Cl (stereo unspecified) [Cefetamet pivoxil hydrochloride] | 1.25 ± 0.28 | 1.14 ± 0.056
7 | Cc1cc2ncc(C(=O)NCC(C)(C)NCC(=O)N3CCCC3C#N)cn2n1 (stereo unspecified) [Anagliptin] | -0.0161 ± 0.12 | 1.23 ± 0.022
8 | O=c1[nH]c(=O)n(C2CC(O)C(CO)O2)cc1F (stereo unspecified) [Floxuridine] | 0.681 ± 0.02 | 0.808 ± 0.25
9 | Cc1c(Cl)cccc1Nc1ccccc1C(=O)O [Tolfenamic Acid] | 1.39 ± 0.44 | 1.18 ± 0.046
10 | CC(OC1OCCN(Cc2n[nH]c(=O)[nH]2)C1c1ccc(F)cc1)c1cc(C(F)(F)F)cc(C(F)(F)F)c1 (stereo unspecified) [Aprepitant] | 1.01 ± 0.071 | 0.767 ± 0.041
11 | CCS(=O)(=O)N1CC(CC#N)(n2cc(-c3ncnc4[nH]ccc34)cn2)C1.O=P(O)(O)O [Baricitinib phosphate] | 0.391 ± 0.7 | 1.0937 ± 7.8e-05
12 | Cc1nc(Nc2ncc(C(=O)Nc3c(C)cccc3Cl)s2)cc(N2CCN(CCO)CC2)n1 [Dasatinib] | 0.953 ± 0.026 | 0.206 ± 0.2
13 | CS(=O)(=O)c1ccc(C(=O)Nc2ccc(Cl)c(-c3ccccn3)c2)c(Cl)c1 [Vismodegib (GDC-0449)] | 1.05 ± 0.072 | 0.311 ± 0.32
14 | COc1cc2nccc(Oc3ccc(NC(=O)C4(C(=O)Nc5ccc(F)cc5)CC4)cc3)c2cc1OC | 0.886 ± 0.23 | 0.56 ± 0.041
15 | CC(=O)OC12COC1CC(O)C1(C)C(=O)C(O)C3=C(C)C(OC(=O)C(O)C(NC(=O)OC(C)(C)C)c4ccccc4)CC(O)(C(OC(=O)c4ccccc4)C21)C3(C)C.O.O.O (stereo unspecified) [Docetaxel Trihydrate] | 0.528 ± 0.15 | 0.631 ± 0.044
16 | COc1cc(N2CCC(N3CCN(C)CC3)CC2)ccc1Nc1ncc(Cl)c(Nc2ccccc2P(C)(C)=O)n1 | 0.688 ± 0.15 | 0.41 ± 0.083
17 | O=C(O)CCCN1CCC(OC(c2ccc(Cl)cc2)c2ccccn2)CC1 (stereo unspecified) [Bepotastine] | 0.797 ± 0.031 | 1.06 ± 0.18
18 | CC1CCC2(C(=O)OC3OC(COC4OC(CO)C(OC5OC(C)C(O)C(O)C5O)C(O)C4O)C(O)C(O)C3O)CCC3(C)C(=CCC4C5(C)CC(O)C(O)C(C)(CO)C5CCC43C)C2C1C (stereo unspecified) [Asiaticoside] | 1.06 ± 0.2 | 1.17 ± 0.021
19 | CC(O)CO.CCOc1ccc(Cc2cc(C3OC(CO)C(O)C(O)C3O)ccc2Cl)cc1.O (stereo unspecified) [Dapagliflozin propanediol monohydrate] | 1.07 ± 0.13 | 1.14 ± 0.11
20 | Cn1c(=O)cc(N2CCCC(N)C2)n(Cc2ccccc2C#N)c1=O (stereo unspecified) [Alogliptin(SYK-322)benzoate] | 0.986 ± 0.057 | 1.05 ± 0.088
21 | NC(CO)(CO)CO.O=C(c1ccccc1)c1ccc2n1CCC2C(=O)O (stereo unspecified) [Ketorolac tromethamine salt] | 0.948 ± 0.075 | 1.05 ± 0.19
22 | COc1cc(C2Oc3ccc(C4Oc5cc(O)cc(O)c5C(=O)C4O)cc3OC2CO)ccc1O (stereo unspecified) [Silymarin] | 1.53 ± 0.29 | 1.21 ± 0.17
23 | Cc1cncc(CN2CCC(=C3c4ccc(Cl)cc4CCc4cccnc43)CC2)c1.O=C(O)/C=C/C(=O)O [Rupatadine Fumarate] | 0.996 ± 0.05 | 1.16 ± 0.17
24 | C=C1C(=O)OC2C1CCC(=C)C1CCC(=C)C12 (stereo unspecified) [Dehydrocostus Lactone] | 0.75 ± 0.052 | 0.808 ± 0.077
25 | CC1CC2C(C(O)CC3(C)C2CCC3(O)C(=O)COC(=O)CCC(=O)O)C2(C)C=CC(=O)C=C12 (stereo unspecified) [Methylprednisolone hemisuccinate] | 0.848 ± 0.037 | 0.911 ± 0.24
26 | CNC(=O)c1ccc(N2C(=S)N(c3cnc(C#N)c(C(F)(F)F)c3)C(=O)C23CCC3)cc1F | 1.03 ± 0.13 | 1.02 ± 0.11
27 | C#Cc1cccc(Nc2ncnc3cc(OCCOC)c(OCCOC)cc23)c1 [Erlotinib] | 0.81 ± 0.028 | 0.616 ± 0.035
28 | COc1cc(/C=C/C(=O)/C=C(O)/C=C/c2ccc(O)c(OC)c2)ccc1O [Curcumin] | 1.36 ± 0.48 | 0.985 ± 0.12
